Test results as given in the supplement of paper PMC10849652.
Targets with a hit are over-represented here; the source holds about 7,900 in all. About 0.6% of all pairs of compound and target were hits. Unmarked numbers belong to inactive results.

Columns and labels:
Experiment in all cases: log2 fold change, soluble protein after heating vs DMSO (PISA); higher = thermal stabilisation; K562 cells, 10 uM, 30 min; active = over 0.2 and 3.5 SD of the protein, either way, in both replicates (recomputed)
[1] = compound: Cc1ccc(NC(=O)c2ccc(CN3CC[C@H](N(C)C)C3)c(C(F)(F)F)c2)cc1Nc1nccc(-c2cncnc2)n1 [bafetinib]
In short: (§1)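 K562 cells at 2×10^6 cells/mL were given 10 μM compound for 30 min. Aliquots then went through 3 min of heating across 48°C-58°C, were pooled, and were extracted in PBS with 0.5% NP-40 at 4°C, and the supernatant after 21,000xg for 90 min was quantified by TMTpro 16plex LC-MS/MS with channel sums equalised. Thermal stability relative to control samples, from duplicates, is given as log2 fold change.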

[2] = compound: Cc1cccc(CC(=O)N2CCc3c2ccc(-c2cn(C)c4ncnc(N)c24)c3F)n1
In short: as §1

[3] = compound: Cc1cn(-c2cc(NC(=O)c3ccc(C)c(Nc4nccc(-c5cccnc5)n4)c3)cc(C(F)(F)F)c2)cn1 [nilotinib]
In short: as §1

[4] = compound: Cc1nc(Nc2n[nH]c3c2CN(C(=O)N[C@H](CN(C)C)c2ccccc2)C3(C)C)c2sccc2n1
In short: as §1

[5] = compound: Cc1nc(Nc2ncc(C(=O)Nc3c(C)cccc3Cl)s2)cc(N2CCN(CCO)CC2)n1 [dasatinib]
In short: as §1

[6] = compound: Cc1ncc(-c2ccnc(Nc3ccc(S(C)(=O)=O)cc3)n2)n1C(C)C
In short: as §1

[7] = compound: Cn1cc(-c2ccc3c(c2)CCN3C(=O)Cc2cccc(C(F)(F)F)c2)c2c(N)ncnc21
In short: as §1

[8] = compound: Cn1cc(-c2ccc3nnc(C(F)(F)c4ccc5ncccc5c4)n3n2)cn1
In short: as §1

[9] = compound: Cn1cncc1[C@@](N)(c1ccc(Cl)cc1)c1ccc2c(c1)c(-c1cccc(Cl)c1)cc(=O)n2C [tipifarnib]
In short: as §1

[10] = compound: FC(F)(F)c1ccc(/C=C/c2nc(COc3ccc(CCCCn4ccnn4)cc3)co2)cc1 [mubritinib]
In short: as §1

UniProt Q7L7X3, sequence (Q7L7X3 whole entry, looked up): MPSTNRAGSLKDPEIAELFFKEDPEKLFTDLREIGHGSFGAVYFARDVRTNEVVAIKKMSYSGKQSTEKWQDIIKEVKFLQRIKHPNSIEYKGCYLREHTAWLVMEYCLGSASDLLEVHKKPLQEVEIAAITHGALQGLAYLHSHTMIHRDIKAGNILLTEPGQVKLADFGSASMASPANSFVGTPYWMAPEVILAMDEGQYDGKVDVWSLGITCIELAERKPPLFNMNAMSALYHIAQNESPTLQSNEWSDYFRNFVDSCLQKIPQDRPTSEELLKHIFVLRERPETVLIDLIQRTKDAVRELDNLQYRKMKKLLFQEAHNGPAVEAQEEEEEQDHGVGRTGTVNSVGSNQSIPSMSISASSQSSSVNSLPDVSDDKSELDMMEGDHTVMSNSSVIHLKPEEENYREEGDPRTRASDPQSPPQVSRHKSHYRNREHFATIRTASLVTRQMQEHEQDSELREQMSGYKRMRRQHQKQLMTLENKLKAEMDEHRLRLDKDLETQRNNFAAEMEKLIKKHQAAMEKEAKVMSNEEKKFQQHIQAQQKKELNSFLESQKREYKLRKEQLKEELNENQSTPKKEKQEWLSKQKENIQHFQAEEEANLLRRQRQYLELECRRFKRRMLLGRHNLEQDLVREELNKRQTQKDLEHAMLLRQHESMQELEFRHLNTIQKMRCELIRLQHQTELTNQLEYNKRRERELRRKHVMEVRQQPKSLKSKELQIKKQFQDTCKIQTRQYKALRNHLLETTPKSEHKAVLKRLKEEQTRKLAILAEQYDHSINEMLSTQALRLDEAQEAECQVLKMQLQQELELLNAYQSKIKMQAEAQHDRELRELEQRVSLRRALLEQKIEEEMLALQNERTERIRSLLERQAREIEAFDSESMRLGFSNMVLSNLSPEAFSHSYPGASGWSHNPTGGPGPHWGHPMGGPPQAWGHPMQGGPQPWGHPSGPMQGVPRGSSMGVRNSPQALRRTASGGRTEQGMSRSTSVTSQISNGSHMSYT
UniProt Q8NEF9, sequence (Q8NEF9 whole entry, looked up): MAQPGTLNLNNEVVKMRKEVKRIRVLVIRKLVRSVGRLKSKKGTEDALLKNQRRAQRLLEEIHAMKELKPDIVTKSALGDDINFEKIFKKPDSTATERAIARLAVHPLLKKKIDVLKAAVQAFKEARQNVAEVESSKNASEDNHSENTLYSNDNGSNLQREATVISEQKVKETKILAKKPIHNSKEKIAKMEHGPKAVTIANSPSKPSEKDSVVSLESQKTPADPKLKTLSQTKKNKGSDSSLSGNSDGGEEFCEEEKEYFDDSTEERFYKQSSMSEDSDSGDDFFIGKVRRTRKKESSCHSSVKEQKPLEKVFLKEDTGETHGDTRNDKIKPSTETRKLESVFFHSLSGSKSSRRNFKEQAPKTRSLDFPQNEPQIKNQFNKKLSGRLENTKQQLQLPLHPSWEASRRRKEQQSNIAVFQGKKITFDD
UniProt O60271, sequence (O60271 whole entry, looked up): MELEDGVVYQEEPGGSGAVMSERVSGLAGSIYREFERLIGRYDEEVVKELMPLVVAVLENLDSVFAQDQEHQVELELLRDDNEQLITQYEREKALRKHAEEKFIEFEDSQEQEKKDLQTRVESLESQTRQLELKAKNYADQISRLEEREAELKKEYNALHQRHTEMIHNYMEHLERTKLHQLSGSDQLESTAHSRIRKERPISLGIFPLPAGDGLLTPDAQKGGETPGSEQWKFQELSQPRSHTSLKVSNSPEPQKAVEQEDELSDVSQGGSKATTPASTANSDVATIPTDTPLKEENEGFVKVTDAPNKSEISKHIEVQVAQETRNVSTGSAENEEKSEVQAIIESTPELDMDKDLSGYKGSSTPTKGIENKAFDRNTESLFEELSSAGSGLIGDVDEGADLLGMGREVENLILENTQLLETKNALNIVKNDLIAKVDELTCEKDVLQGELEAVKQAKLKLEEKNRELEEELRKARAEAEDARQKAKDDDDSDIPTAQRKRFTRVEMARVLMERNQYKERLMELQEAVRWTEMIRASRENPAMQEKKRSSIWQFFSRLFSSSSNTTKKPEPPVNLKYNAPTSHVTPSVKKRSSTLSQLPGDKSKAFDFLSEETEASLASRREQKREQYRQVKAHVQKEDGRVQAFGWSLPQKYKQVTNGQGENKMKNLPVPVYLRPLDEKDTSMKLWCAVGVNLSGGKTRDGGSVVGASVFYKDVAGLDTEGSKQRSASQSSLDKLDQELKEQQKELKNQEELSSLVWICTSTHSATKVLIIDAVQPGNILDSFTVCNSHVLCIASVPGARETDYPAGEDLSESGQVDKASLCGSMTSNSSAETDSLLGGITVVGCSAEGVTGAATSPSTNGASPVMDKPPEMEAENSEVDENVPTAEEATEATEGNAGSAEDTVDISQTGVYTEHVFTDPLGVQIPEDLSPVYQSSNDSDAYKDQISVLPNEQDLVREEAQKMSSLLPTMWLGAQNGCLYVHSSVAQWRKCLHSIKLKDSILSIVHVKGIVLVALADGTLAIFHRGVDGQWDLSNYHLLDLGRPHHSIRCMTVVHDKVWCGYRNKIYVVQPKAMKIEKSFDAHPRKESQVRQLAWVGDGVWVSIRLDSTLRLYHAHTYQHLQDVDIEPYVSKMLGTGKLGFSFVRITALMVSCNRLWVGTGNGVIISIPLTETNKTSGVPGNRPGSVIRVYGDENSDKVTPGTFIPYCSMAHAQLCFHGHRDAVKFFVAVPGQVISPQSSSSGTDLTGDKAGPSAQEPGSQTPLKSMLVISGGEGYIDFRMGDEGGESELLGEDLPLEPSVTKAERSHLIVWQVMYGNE
UniProt Q9UMY4, sequence (Q9UMY4 whole entry, looked up): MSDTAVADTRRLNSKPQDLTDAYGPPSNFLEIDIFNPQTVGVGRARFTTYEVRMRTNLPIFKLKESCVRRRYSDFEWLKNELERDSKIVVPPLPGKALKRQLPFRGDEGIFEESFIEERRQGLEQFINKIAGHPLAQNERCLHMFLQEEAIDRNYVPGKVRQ
UniProt Q9NZ01, sequence (Q9NZ01 whole entry, looked up): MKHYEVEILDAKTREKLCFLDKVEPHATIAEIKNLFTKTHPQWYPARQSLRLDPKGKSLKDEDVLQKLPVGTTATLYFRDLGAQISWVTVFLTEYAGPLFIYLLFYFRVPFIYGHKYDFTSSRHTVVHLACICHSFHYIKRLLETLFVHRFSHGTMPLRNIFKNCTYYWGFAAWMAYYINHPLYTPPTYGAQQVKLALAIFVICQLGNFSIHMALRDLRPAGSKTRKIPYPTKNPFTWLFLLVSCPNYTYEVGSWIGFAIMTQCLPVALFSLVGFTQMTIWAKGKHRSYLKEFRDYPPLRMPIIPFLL
UniProt O60264, sequence (O60264 whole entry, looked up): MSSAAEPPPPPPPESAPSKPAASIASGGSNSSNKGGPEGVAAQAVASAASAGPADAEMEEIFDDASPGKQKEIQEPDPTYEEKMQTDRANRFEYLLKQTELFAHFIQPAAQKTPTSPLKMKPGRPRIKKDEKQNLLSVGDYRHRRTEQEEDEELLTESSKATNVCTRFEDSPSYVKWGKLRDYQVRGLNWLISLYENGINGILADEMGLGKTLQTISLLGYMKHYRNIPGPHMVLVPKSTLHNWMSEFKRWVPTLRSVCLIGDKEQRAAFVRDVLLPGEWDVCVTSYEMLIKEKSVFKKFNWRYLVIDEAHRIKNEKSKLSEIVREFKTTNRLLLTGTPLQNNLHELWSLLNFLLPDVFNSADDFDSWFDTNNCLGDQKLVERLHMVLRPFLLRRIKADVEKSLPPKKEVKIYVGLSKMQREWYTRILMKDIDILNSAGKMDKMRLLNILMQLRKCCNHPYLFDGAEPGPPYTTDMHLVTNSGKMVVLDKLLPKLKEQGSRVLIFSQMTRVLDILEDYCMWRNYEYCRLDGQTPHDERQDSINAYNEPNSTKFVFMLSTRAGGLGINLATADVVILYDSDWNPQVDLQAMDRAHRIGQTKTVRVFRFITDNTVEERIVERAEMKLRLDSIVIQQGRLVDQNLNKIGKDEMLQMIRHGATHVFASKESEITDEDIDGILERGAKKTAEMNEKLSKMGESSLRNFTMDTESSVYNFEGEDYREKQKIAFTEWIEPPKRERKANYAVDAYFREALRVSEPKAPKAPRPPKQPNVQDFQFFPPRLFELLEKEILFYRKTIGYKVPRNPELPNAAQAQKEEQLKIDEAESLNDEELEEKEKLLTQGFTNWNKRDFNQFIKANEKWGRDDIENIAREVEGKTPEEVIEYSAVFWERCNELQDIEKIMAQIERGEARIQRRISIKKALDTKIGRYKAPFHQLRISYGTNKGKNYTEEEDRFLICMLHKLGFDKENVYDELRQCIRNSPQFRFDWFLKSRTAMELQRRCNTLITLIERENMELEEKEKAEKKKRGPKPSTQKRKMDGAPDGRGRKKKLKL
UniProt P35610, sequence (P35610 whole entry, looked up): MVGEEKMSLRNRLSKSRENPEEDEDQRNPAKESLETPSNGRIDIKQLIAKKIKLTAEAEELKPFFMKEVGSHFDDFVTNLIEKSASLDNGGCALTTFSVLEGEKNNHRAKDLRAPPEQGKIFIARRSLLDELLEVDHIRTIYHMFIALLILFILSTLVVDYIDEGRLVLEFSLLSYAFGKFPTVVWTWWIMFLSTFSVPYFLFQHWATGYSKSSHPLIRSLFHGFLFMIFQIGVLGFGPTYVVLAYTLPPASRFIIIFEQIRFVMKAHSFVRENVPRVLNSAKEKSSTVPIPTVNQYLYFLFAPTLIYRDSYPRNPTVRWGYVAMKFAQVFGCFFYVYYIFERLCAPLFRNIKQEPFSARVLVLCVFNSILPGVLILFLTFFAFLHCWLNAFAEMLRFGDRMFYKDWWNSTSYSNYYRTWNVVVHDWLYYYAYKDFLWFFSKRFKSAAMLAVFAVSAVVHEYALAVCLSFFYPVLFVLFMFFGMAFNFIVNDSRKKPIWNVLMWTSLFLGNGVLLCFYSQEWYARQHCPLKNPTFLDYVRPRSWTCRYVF
UniProt Q8WVK2, sequence (Q8WVK2 whole entry, looked up): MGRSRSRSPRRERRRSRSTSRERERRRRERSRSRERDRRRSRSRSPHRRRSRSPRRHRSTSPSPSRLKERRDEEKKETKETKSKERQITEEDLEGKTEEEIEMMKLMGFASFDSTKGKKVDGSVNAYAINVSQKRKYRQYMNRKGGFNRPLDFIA

| Target | log2 fold change [1] | log2 fold change [2] | log2 fold change [3] | log2 fold change [4] | log2 fold change [5] | log2 fold change [6] | log2 fold change [7] | log2 fold change [8] | log2 fold change [9] | log2 fold change [10] |
| --- | --- | --- | --- | --- | --- | --- | --- | --- | --- | --- |
| SRFBP1 (UniProt Q8NEF9) | 0.075 | -0.014 | 0.303 | -0.031 | 0.095 | -0.066 | -0.163 | -0.044 | 0.177 | -0.129 |
| TANK (UniProt Q92844) | -0.049 | -0.106 | 0.054 | 0.337 (active) | -0.025 | 0.082 | -0.021 | -0.036 | -0.016 | 0.03 |
| SRP68 (UniProt Q9UHB9) | 0.043 | 0.054 | -0.118 | -0.063 | -0.098 | 0.055 | -0.026 | -0.08 | -0.119 | 0.012 |
| SPTBN4 (UniProt Q9H254) | -0.036 | -0.044 | -0.167 | 0.027 | 0.017 | -0.04 | -0.014 | 0.03 | -0.09 | 0.066 |
| TAOK1 (UniProt Q7L7X3) | -0.056 | 0.025 | 0.007 | -0.023 | -0.014 | -0.03 | 0.043 | -0.026 | 0.067 | 0.078 |
| STK25 (UniProt O00506) | -0.015 | -0.055 | -0.083 | 0.257 (active) | -0.133 | -0.033 | 0.008 | 0.007 | 0.042 | -0.013 |
| STK17B (UniProt O94768) | 0.024 | – | – | – | – | – | – | – | – | – |
| SNRNP27 (UniProt Q8WVK2) | -0.015 | -0.079 | 0.087 | -0.487 (active) | 0.045 | -0.064 | -0.078 | 0.031 | 0.032 | 0.059 |
| SNX12 isoform 1 (UniProt Q9UMY4) | -0.067 | 0.042 | -0.038 | -0.016 | -0.043 | -0.191 | 0.038 | 0.008 | -0.015 | -0.009 |
| SLC27A2 (UniProt O14975) | 0.044 | 0.005 | 0.179 | -0.104 | -0.106 | 0.025 | 0.054 | 0.073 | 0.187 | -0.001 |
| SRSF9 (UniProt Q13242) | 0.166 | -0.02 | 0.014 | 0.05 | 0.422 | 0.001 | -0.377 | -0.129 | 0.298 | -0.189 |
| SPAST (UniProt Q9UBP0) | -0.015 | -0.057 | -0.05 | -0.054 | -0.246 (active) | 0.026 | 0.099 | -0.022 | -0.065 | 0.036 |
| SPAG9 (UniProt O60271) | -0.056 | -0.014 | -0.039 | -0.074 | -0.076 | 0.015 | -0.018 | 0.012 | -0.005 | 0.054 |
| STAM2 (UniProt O75886) | -0.067 | 0.014 | 0.007 | -0.077 | 0.044 | -0.008 | 0.016 | 0.009 | -0.012 | 0.019 |
| SPR (UniProt P35270) | -0.062 | -0.102 | -0.04 | -0.012 | 0.467 (active) | -0.029 | 0.144 | 0.298 | 0.499 (active) | -0.083 |
| SLC25A39 (UniProt Q9BZJ4) | -0.182 | -0.397 | -0.136 | -0.119 | -0.035 | 0.035 | 0.081 | 0.092 | 0.009 | 0.104 |
| SLC30A10 (UniProt Q6XR72) | -0.019 | -0.148 | 0.029 | -0.061 | 0.016 | 0.043 | 0.078 | -0.026 | 0.067 | -0.007 |
| TBK1 (UniProt Q9UHD2) | -0.035 | -0.024 | -0.114 | 0.911 (active) | -0.096 | 0.012 | 0.055 | -0.002 | -0.103 | -0.038 |
| SRSF4 (UniProt Q08170) | 0.215 | -0.064 | 0.013 | -0.602 (active) | 0.109 | 0.028 | -0.166 | -0.14 | 0.127 | -0.109 |
| SNX15 (UniProt Q9NRS6) | 0.036 | 0.154 | -0.064 | -0.17 | 0.206 | 0.002 | -0.046 | 0.086 | 0.067 | -0.063 |
| TGFBI (UniProt Q15582) | -0.241 | 0.148 | -0.099 | 0.054 | -0.04 | 0.167 | 0.197 | 0.098 | -0.063 | -0.02 |
| TK1 (UniProt P04183) | -0.04 | -0.028 | -0.002 | 0.028 | 0.032 | -0.036 | 0.015 | 0 | 0 | 0.056 |
| SMG1 (UniProt Q96Q15) | 0.059 | -0.012 | 0.03 | -0.061 | -0.266 | -0.015 | -0.035 | 0.023 | -0.098 | 0.064 |
| SMARCA5 (UniProt O60264) | -0.052 | 0.001 | -0.019 | -0.152 | -0.052 | 0.002 | -0.088 | -0.112 | -0.022 | 0.184 |
| SUOX (UniProt P51687) | -0.084 | -0.181 | 0.063 | 0.013 | 0 | -0.066 | -0.015 | 0.063 | 0.019 | 0.032 |
| SOAT1 (UniProt P35610) | 0.085 | 0.011 | 0.566 (active) | -0.001 | 0.257 | -0.021 | 0.031 | -0.058 | 0.039 | 0.096 |
| TECR (UniProt Q9NZ01) | -0.133 | 0.057 | -0.123 | -0.035 | -0.109 | 0.021 | -0.006 | -0.012 | -0.135 | 0.016 |
| SPTBN1 (UniProt Q01082) | 0.064 | -0.017 | -0.01 | -0.145 | -0.043 | 0.054 | -0.009 | -0.007 | -0.045 | -0.075 |
| TCOF1 isoform 4 (UniProt Q13428) | -0.037 | -0.012 | -0.022 | 0.045 | 0.048 | -0.034 | -0.046 | -0.014 | 0.022 | 0.025 |
| SUCLA2 (UniProt Q9P2R7) | 0 | -0.065 | -0.098 | 0.057 | -0.149 | -0.04 | 0.005 | 0.038 | -0.01 | -0.697 (active) |
